Assay outcomes as filed in PubChem BioAssay.
Compounds with a hit are over-represented: about 2.6% of the library has one in this group of screens.
PRMT1 FP inh: blocks human protein arginine methyltransferase 1; recombinant PRMT1, activity-based probe fluorescence polarization; actives 1.3% (n = 370,000); inhibition, % at 2.79 µM;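 active = inhibition above about 21% made by adding two undisclosed values, limit read from the data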
TCR CD3 inh: human TCR-CD3 binding inhibition. TAMRA-labeled TCR probe fluorescence, biochemical. inhibition, % at 9.4 µM. actives 0.37% (n = 360,000). AID 651800; in the data active = inhibition above about 19%;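 note: recombinant mutant TCR 2C K166C tagged with TAMRA read by polarization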
PAD4 FP inh: blocks human protein arginine deiminase 4; Q9UM07; recombinant PAD4, RCA probe fluorescence polarization; inhibition, % at 6.36 µM; actives 0.41% (n = 330,000); AID 485272;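 active = percent inhibition above a cutoff equal to the mean of all tested compounds plus 3 SD, cut at about 15% in these data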
Target sequence (Q9UM07 whole entry, looked up): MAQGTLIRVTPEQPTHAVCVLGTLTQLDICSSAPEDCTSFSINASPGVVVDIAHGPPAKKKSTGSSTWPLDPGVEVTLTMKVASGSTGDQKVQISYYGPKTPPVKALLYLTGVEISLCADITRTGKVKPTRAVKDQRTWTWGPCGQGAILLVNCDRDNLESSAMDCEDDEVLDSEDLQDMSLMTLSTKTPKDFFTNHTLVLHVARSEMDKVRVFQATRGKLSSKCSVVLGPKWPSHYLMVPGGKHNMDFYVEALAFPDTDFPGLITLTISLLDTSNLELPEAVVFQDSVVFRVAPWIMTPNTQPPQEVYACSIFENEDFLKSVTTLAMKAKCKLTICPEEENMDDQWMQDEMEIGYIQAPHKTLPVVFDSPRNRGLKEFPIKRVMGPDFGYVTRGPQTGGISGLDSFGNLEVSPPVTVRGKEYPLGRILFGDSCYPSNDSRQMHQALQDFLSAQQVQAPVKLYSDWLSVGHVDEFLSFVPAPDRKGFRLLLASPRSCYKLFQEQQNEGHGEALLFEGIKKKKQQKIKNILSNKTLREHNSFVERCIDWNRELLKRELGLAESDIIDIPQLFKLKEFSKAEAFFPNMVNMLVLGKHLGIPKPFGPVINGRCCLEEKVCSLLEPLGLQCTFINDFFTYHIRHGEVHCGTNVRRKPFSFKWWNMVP
SIAE primary: inhibitors of human sialic acid acetylesterase SIAE. actives 0.69% (n = 370,000). AID 1053197. inhibition, % at 9.66 µM. SIAE FP-Rh probe binding, fluorescence polarization. Q9HAT2;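 active = inhibition above a cutoff: mean of compounds within the control limits plus 3 SD of those, cut at about 17% in these data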
Fam108B counter: counter-screen for RBBP9 inhibitors: inhibitors of mouse Fam108B; recombinant Fam108B, FP-Rh probe fluorescence polarization; inhibition, % at 9.51 µM; actives 0.33% (n = 300,000);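 active = inhibition above the screen mean inhibition plus 3 SD, computed separately per campaign, cut at about 18% in these data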;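 note: inhibitors lower polarization as less probe binds the enzyme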
PME-1 inh: PME-1 (human) inhibition; actives 0.53% (n = 320,000); recombinant PME-1, FP-Rh probe fluorescence polarization; inhibition, % at 5.9 µM;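 active = inhibition above the campaign mean of all compounds plus 3 SD, cut at about 26% in these data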;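 note: competitive labeling of PME-1 active site by serine hydrolase directed probe; inhibitors block probe labeling so polarization falls and inhibition rises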
Numbers stand for hits; - = inactive; . = not tested or not shown.

SMILES | PRMT1 FP inh | TCR CD3 inh | PAD4 FP inh | SIAE primary | Fam108B counter | PME-1 inh
CCOC(=O)[C@@]12CN(C(=O)OC(C)(C)C)CC=C1N(Cc1ccc(OC)cc1)C(=O)[C@H]2CC(=O)N1CCCC1 | - | . | . | - | . | .
COC(=O)[C@H](CC(C)C)N(Cc1cn(CC2CCCCC2)nn1)S(=O)(=O)c1ccc(F)cc1Br | - | . | . | - | . | .
CCOC(=O)NNC(=O)CCn1c2c(c3ccccc31)CCCC2 | - | - | - | - | - | -
Cc1cc(C)nc(SCNC(=O)c2ccc(F)cc2)n1 | 26 | - | - | - | - | -
O=C(CSCc1ccc(Cl)cc1)NCCSCc1ccco1 | 23 | - | - | - | - | -
CCCCOc1ccc(C(=O)NNC(=S)NC(=O)CC)cc1 | . | . | - | . | - | -
O=c1cc(-c2ccccc2)[nH]n1-c1nc2ccccc2[nH]1 | - | - | - | - | - | -
COc1cccc(-c2nnc(SCCC(=O)O)n2C)c1 | - | - | - | . | - | -
Oc1c(Br)cc(Br)cc1CNc1cnc2ccccc2c1 | - | - | - | - | - | 46
CCCCN(C)CCCNC(=O)c1cn(CC)c2ccc(S(=O)(=O)N3CCc4ccccc4C3)cc2c1=O | - | - | - | - | - | 40
O=C(c1cccc(F)c1F)N(Cc1ccccn1)CC1CCCO1 (stereo not given) | - | . | . | - | . | .
CCc1c(O)nc(SCC(=O)NC(C)(C)C)n(-c2ccccc2)c1=O | 24 | - | - | - | - | -
O=c1[nH]c(=S)[nH]c2nc(-c3ccccc3)cnc12 | - | - | - | - | - | -
Cc1nn2cc(-c3ccccc3)nc2[nH]c1=O | - | - | - | 22 | - | -
CCCCCCN1CCS(=O)(=O)N(Cc2ccc(Cl)cc2)C(C(=O)OC)C1 (stereo not given) | - | . | . | - | . | .
O=C(NCc1ccc(C(=O)N2CCCN(Cc3ccccc3)CC2)cc1)c1cccc(Br)c1 | - | . | . | - | . | .
CC1(NC(=O)Cc2csc(-c3ccc(Cl)cc3)n2)CCS(=O)(=O)C1 (stereo not given) | - | - | - | - | . | .
CC(/C=N/n1c(-c2cc(C)[nH]n2)n[nH]c1=S)=C\c1ccccc1 | - | - | - | - | - | -
CS(=O)(=O)c1ccc(C(=O)NNC(=O)c2cc(-c3ccccc3)n[nH]2)cc1 | 24 | - | - | - | . | .
CCOC(=O)N1CCN(C(=O)C2CCN(C(=O)c3ccccc3C)CC2)CC1 | 91 | - | . | - | . | .
Cc1nnc(SCC(=O)c2ccc(S(=O)(=O)N3CCOCC3)cc2)n1-c1ccccc1 | 28 | - | - | - | - | -
O=C(CNc1ccc2c(c1)OCO2)N/N=C\c1ccccc1Cl | 22 | - | - | - | - | -
NNc1nc2cc3c(cc2s1)OCCO3 | - | - | - | - | - | 39
O=C1CSc2ccc(S(=O)(=O)NCc3ccc(Cl)cc3)cc2N1 | - | - | - | - | - | -
O=c1c(Br)ccc(Br)cc1Br | 62 | - | . | - | . | .
SMILES | PRMT1 FP inh | TCR CD3 inh | PAD4 FP inh | SIAE primary | Fam108B counter | PME-1 inh
CCCCN(C)C(=S)Nc1ccc(Oc2ccccc2)cc1 | - | - | - | - | - | -
Cc1ccc(S(=O)(=O)C2CS(=O)(=O)CC2O)cc1 (stereo not given) | - | - | - | - | - | -
CC1CCc2c(sc(Nc3nc4c(F)cccc4s3)c2C(N)=O)C1 (stereo not given) | 23 | - | - | - | - | -
CCC(C)(C)n1nnnc1C(c1cc2cc(C)ccc2[nH]c1=O)N1CCCC1 (stereo not given) | 22 | - | - | - | - | -
O=C(CSc1nnc(-c2ccccc2)o1)c1nnc(-c2ccccc2)o1 | 24 | - | - | - | - | -
CCN1CCN(c2nc3c(C)cccn3c(=O)c2/C=C(\C#N)C(=O)NCCOC)CC1 | 23 | - | - | - | - | -
O=C(CSc1nnc(COc2ccccc2)n1-c1ccc(Cl)cc1)Nc1ccc(OCc2ccccc2)cc1 | - | . | . | - | . | .
CCc1c(O)nc(SCC(=O)c2ccccc2)n(-c2ccccc2)c1=O | 24 | - | - | - | - | -
O=C(O)c1cc(NN=Nc2ccc(Br)cc2)cc([N+](=O)[O-])c1 | - | - | - | - | - | 40
O=[N+]([O-])c1ccccc1-c1ccc(CN2CCN(c3ccccc3)CC2)o1 | 23 | - | - | - | - | -
Cc1cc(C(=O)NNC(=O)/C=C/c2ccco2)c(C)o1 | 23 | - | . | - | . | .
COC(=O)[C@]12C=CCN1[C@@H](c1ccc(Cl)cc1)c1c(c3ccccc3n1S(=O)(=O)c1ccc(C)cc1)C2 | - | . | . | - | . | .
Cc1ccc(O)c(NC2=C(Cl)C(=O)N(Cc3ccccc3)C2=O)c1 | 24 | - | . | - | . | .
